Compound activity (PubChem)
gsp agonist = activates gsp, the McCune-Albright syndrome mutation; gsp mutant cells, cAMP HTRF, 30 min; Potency, µM (highest dose often 76.9 µM), for the others: at the highest dose activation (cAMP increase), hits mostly activators; hit rate 0.13% among 340,000; active = well fitted activation curve with a large enough effect; inconclusive = small, poorly fitted or top-dose-only effect, or another doubt; inactive = no such curve, though single readings can be large or run the other way; cell line not stated here;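 also: phosphodiesterase inhibitor Ro 20-1724 added with compounds to block cAMP breakdown; potency is read from the fitted curve at half-maximal effect; nearly all actives have a fitted effect of over 60% in size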
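Cells stably selected in G418 were plated at 2000/well, grown 16-24 hr, then given compounds in DMSO with the PDE inhibitor […] (300 uM solution added) for 30 min at 37C; cAMP was read by HTRF.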
pAkt inh = blocks phosphorylation of Akt. Neuro2A IGF-stimulated pAkt S473 HTRF, 20 min; hits give low values. AID 651550. activity change, % for hits at 50 µM. hit rate 0.32% among 360,000; in the data active = activity change below about -80%; inconclusive = mostly about -51% to -80%; also: % is scaled to controls: 0 for no effect and ±100 for the full control effect
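Neuro2A cells in DMEM with 0.5% FBS, overnight at 37 deg C, given compound at single 50 µM final, then IGF (6 nM final) for 20 min at 37 deg C. Lysed; phospho-Akt Ser473 by HTRF after 24 h, 665/615 ratio.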
gsp antag = gsp mutant antagonism. gsp-mutant cells, cAMP HTRF, 30 min. Potency, µM (series often up to 76.9 µM), without a hit: at the top dose activity change, negative = inhibition, most hits filed as inhibitors. hit rate 0.4% among 340,000. AID 624288; calls by dose curve; cell line not stated here;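 also: intracellular cAMP measured with PDE inhibitor Ro 20-1724 present during compound exposure; potency is read from the fitted curve at half-maximal effect; % is scaled to controls: 0 for no effect and ±100 for the full control effect; nearly all actives have a fitted effect of over 65% in size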
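G418-selected cells were plated in DMEM/10% FBS for 16-24 h at 37C, then treated with compounds plus the PDE inhibitor […] (300 uM solution added) for 30 min at 37C. Intracellular cAMP was measured by HTRF after 30 min lysis at room temperature.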
RXFP1 antagonist = blocks the human relaxin receptor RXFP1; HEK293-RXFP1, relaxin-stimulated cAMP HTRF, 30 min; hits give low values; activity change, negative = inhibition, % at 57.5 µM; hit rate 0.59% among 350,000; AID 1259400;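 active = activity change of -60% or lower, but not beyond a set lower limit; inconclusive = change between -60% and -40%, or beyond the set limit; inactive = change above -40%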; also: % is scaled to controls: 0 for no effect and ±100 for the full control effect
RXFP1 agonist = RXFP1 (human) receptor agonism; Potency, µM (doses to about 57.5 µM), for inactives: at the top dose activation, usual class: activators; HEK293T-RXFP1 cAMP TR-FRET, 30 min; response scale: percent of porcine relaxin response, buffer zero; Q9HBX9; hit rate 0.3% among 370,000; AID 2676; active = well fitted activation curve with a large enough effect; inconclusive = small, poorly fitted or top-dose-only effect; also: potency is read from the fitted curve at half-maximal effect; % is scaled to controls: 0 for no effect and ±100 for the full control effect; nearly all actives have a fitted effect of over 60% in size
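HEK293 cells stably expressing RXFP1, treated 30 min at 37C with compounds plus PDE4 inhibitor Ro 20174; cAMP measured by HTRF TR-FRET. Normalized to buffer and 29 nM porcine relaxin; EC50 by Hill fit.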
ClpP mod = qHTS Assay for Activators of ClpP. ATP-dependent Clp protease proteolytic subunit (Bacillus subtilis (strain 168)), P80244. purified B. subtilis ClpP, FRET peptide cleavage, 20 min. Potency, µM (doses to about 57.5 µM), for inactives: top-dose activity change, negative = active. hit rate 1.9% among 340,000. AID 651965, 2013; active = well fitted falling curve with a large enough effect; inconclusive = small, poorly fitted or top-dose-only effect; inactive = no such curve, though single readings can be large or run the other way; also: potency is read from the fitted curve at half-maximal effect; the source files actives as falling curves though it sought activators and does not explain the sign; nearly all actives have a fitted effect of over 65% in size
Target sequence (P80244 whole entry, looked up): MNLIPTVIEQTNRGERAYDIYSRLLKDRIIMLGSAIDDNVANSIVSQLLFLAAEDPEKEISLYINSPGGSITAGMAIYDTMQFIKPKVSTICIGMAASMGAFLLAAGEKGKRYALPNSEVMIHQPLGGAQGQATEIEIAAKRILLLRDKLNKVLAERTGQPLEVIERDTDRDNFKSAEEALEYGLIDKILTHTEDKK
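ClpP 10 microg/mL final, pH 8 Tris/KCl buffer with BSA, glycerol, Tween-20; compound pinned in; FRET-FV substrate; RT 20 min; Ex320/Em430; ΔFRET vs ADEP 5.8 microM, DMSO, no enzyme.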
The depositor's hits bear a star; i = inactive; u = inconclusive; x = not tested or not shown; [ ] = remark or other dose. Most compounds without a hit are left out; they make up all but 2.7% or so of the library.

SMILES | gsp agonist | pAkt inh | gsp antag | RXFP1 antagonist | RXFP1 agonist | ClpP mod
Cc1ccsc1C(=O)OCC(=O)Nc1c(C)n(C)n(-c2ccccc2)c1=O | 12% | i | 13% | -1 | 3% | -1%
Cc1cc2nc(SCC(=O)Nc3nonc3C)c3c(c2cc1C)CCCC3 | 14% | -91%* | 0% | -3 | 3% | 5%
O=C(O)/C=C/C(=O)Nc1ccccc1-c1ccccc1 | -13% | i | 6% | -1 | 1% | 25µM*
Cc1cc(C)n2nc(-c3ccco3)nc2n1 | -2%[15.4 µM] | i | -3% | -6 | 6% | -3%
CCOC(=O)C1(C)CCCCCN1C(=O)c1ccc(N(C)C)cc1 (stereo not given) | x | i | x | x | x | -4%
CCOC(=O)c1cccc(NC(=O)c2cnc3ccccc3n2)c1 | -13% | -96%* | -26% | -18 | -1% | -3%
O=C(Oc1ccc(-c2nnco2)cc1)C1CCN(C(=O)c2ccc(F)cc2)CC1 | u | i | 0% | -5 | 0% | -4%
COc1cccc(C2C(C(N)=O)=C(C)Nc3ncnn32)c1 (stereo not given) | x | x | x | x | 0% | 0%
CC(=O)NS(=O)(=O)c1ccc(N=c2ssc3c2-c2cc(C)c(C)cc2NC3(C)C)cc1 | -17%[15.4 µM] | i | 14µM* | -20 | 0% | -1%
Cn1ccc2cc(-c3ccc4ncnc(NCc5cccnc5)c4c3)ccc21 | x | x | x | x | 2% | x
CCC(C)/C=C/C1=CC2=C(Cl)C(=O)C3(C)OC(=O)C(C(=O)C(C)C(C)O)C3C2=CO1 (stereo not given) | x | i | -14% | x | -1% | 22µM*
CCNC(=S)NN=C1CCC(C(C)(C)C)CC1 (stereo not given) | -61% | i | 9% | -13 | 0% | 28µM*
CC1(C)CCc2cc(O)ccc2O1 | x | x | x | x | x | 1%
Cc1ccc(S(=O)(=O)c2c(N)n(Cc3ccco3)c3nc4ccccc4nc23)cc1C | -1% | i | -27% | -3 | 3% | 11µM*
Fc1ccc2[nH]c3c(N4CCN(c5ccccc5)CC4)ncnc3c2c1 | 17% | -90%* | u | -31 | 0% | 7%
N#C/C(=C(/O)c1ccco1)c1nc2ccccc2s1 | -16% | i | 35µM* | 3 | 6% | -4%
CCc1ccccc1NS(=O)(=O)c1cc2c(cc1C)n(C)c(=O)c(=O)n2C | -22% | i | -10% | x | 10% | 2%
CCN1CCN(c2nc3c(C)cccn3c(=O)c2/C=C(\C#N)C(=O)NCCOC)CC1 | u | i | 14% | 6 | 25µM* | 4%
CCCCCOC(=O)Cc1c(O)c2ccccc2n(C)c1=O | -11% | i | -18% | -8 | 3% | 28µM*
CC1(C)CC(=O)C2=C(C1)N(CCN1CCOCC1)C1=C(C(=O)CC(C)(C)C1)C2c1cccc(F)c1 | 1% | i | 2% | 0 | 3% | 28µM*
COc1ccc(Cn2c(N)c(C#N)c3nc4ccccc4nc32)cc1OC | 3% | i | 21% | -2 | 4% | 14µM*
O=C(Nc1cccc2ccccc12)N1CCOCC1 | -1% | i | -16% | -1 | 2% | 25µM*
Cc1ccc(C)c(S(=O)(=O)C(C#N)c2nc3ccccc3nc2N2CCOCC2)c1 (stereo not given) | 22% | i | 25µM* | -8 | 3% | -3%
COc1cc2[nH]c3c(=O)n(CCN4CCCCC4)cnc3c2cc1OC | -4% | i | -1% | 4 | 1% | 14µM*
COc1ccccc1NC(=O)Cn1c(=O)n(Cc2ccccc2)c(=O)c2c1c1cc(C)ccc1n2C | x | x | x | x | 0% | 4%
SMILES | gsp agonist | pAkt inh | gsp antag | RXFP1 antagonist | RXFP1 agonist | ClpP mod
O=C(NCc1nnc2c(C(F)(F)F)cc(Cl)cn12)c1cccnc1 | u | x | 2% | 4 | 16µM* | -13%
COC(=O)CSc1nc(-c2ccccc2)cc(-c2ccco2)c1C#N | 10% | i | u | -4 | 5% | 25µM*
O=C(Nc1cc([N+](=O)[O-])c2[nH]c(=O)c3ccccc3c2c1)C(F)(F)F | -31% | i | -10% | -2 | x | 32µM*
COc1nc(-c2ccccc2)ccc1-c1noc(COc2ccccc2)n1 | 0% | i | -5% | -12 | 4% | 10µM*
COc1ccccc1CN(Cc1ccco1)c1cnc(S(C)(=O)=O)nc1C(=O)Nc1ccccc1Cl | x | x | x | -6 | 0% | -19%
CCCCCCCCCCCC[n+]1ccc(C)c2ccccc21 | x | x | x | x | x | -18%
COc1ccc(Nc2ncc(C(=O)Nc3cc(Cl)c(OC)cc3OC)c3ccccc23)cc1 | x | x | x | x | 0% | u
Cn1c(/C(C#N)=C/C2CC=CCC2)nc2ccccc21 (stereo not given) | 4% | i | -1% | -7 | 1% | -27%
Nc1cc(C(F)(F)F)ccc1S | x | x | x | -8 | x | x
CCOc1ccc(C2N3CC4(C(C)C)CN2CC(C(C)C)(C3)C4=O)cc1OC (stereo not given) | x | x | x | -1 | 0% | -1%
CC(=O)Nc1cccc(-c2csc(Nc3ncccn3)n2)c1 | x | x | x | x | 0% | x
Cc1ccc(S(=O)(=O)N2CCCC(C(=O)NCCc3ccc(Cl)cc3)C2)cc1 (stereo not given) | -77% | i | x | 11 | x | -2%
CCCCC(=O)Nc1c(-c2ccc(OC)c(OC)c2)c(=O)c2ccccc2n1C | -2% | i | 11% | -1 | 11% | -2%
CC(=O)Nc1ccc(C(=O)OCC(=O)N2CC3(C)CC2CC(C)(C)C3)cc1 (stereo not given) | -25% | i | -2% | 3 | x | x
Cc1cc(OC(=O)c2ccccc2Cl)cc(=O)n1C | -18% | i | 40µM* | -21 | 2% | 4%
CCCC(C(=O)NCc1cccc(Cl)c1)N1Cc2ccccc2C1=O (stereo not given) | x | x | x | -7 | 0% | -3%
Cc1cccc(N2CCN(C(=O)C3CCN(S(=O)(=O)c4cccc5cccnc45)CC3)CC2C)c1 (stereo not given) | -81% | i | -27% | x | 0% | -2%
CC(C)(C)OC(=O)C[C@@H]1C/C=C\C[C@@H](CC(=O)N[C@@H](CO)Cc2ccccc2)C(=O)N2CCC[C@@H]2COC1=O | -82% | i | -6% | x | x | 2%
CCC(C)(C)C(=O)O[C@H]1C[C@@H](C)C=C2C=C[C@H](C)[C@H](CC[C@@H]3C[C@@H](O)CC(=O)O3)[C@H]21 | x | i | -14% | u | 1% | 1%
O=C1CC(c2cccc(Cl)c2)Cc2nc(N3CCN(c4ccccc4)CC3)ncc21 (stereo not given) | 31% | -97%* | 4% | 2 | 25% | u
Cc1cc(=O)n2c3ccccc3n(CC(O)CN3CCC(C)CC3)c2c1C#N (stereo not given) | 7% | i | 1% | -8 | 3% | 35µM*
